# Inconclusive results are not listed. Values without a mark were called inactive. Activity calls are given as the source filed them. The call rests on the fitted dose curve.
# Test: qHTS assay for small molecule agonists of the p53 signaling pathway - cell viability (AID 651633); further: nearly all actives have a fitted effect of over 30% in size;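 on activity change, negative = cytotoxicity: p53RE-bla HCT reporter cells with a stable beta-lactamase p53 reporter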
# Conditions: p53RE-bla HCT-116 viability, ATP luminescence, 16 h; series mostly up to 83.3 µM; activity change, negative = cytotoxicity: at the top concentration
# Excerpt: National Center for Advancing Translational Sciences [NCATS]
# NIH Chemical Genomics Center [NCGC]
# U.S. Environmental Protection Agency [EPA]
# National Institutes of Environmental Health Sciences [NIEHS]
# National Toxicology Program [NTP]
# U.S. Food and Drug Administration [FDA]
# p53, a tumor suppressor protein, is activated following cellular insult, including DNA damage and other cellular stresses. The activation of p53 regulates cell fate by inducing DNA repair, cell cycle arrest, apoptosis, or cellular senescence. The activation of p53, therefore, is a good indicator of DNA damage and other cellular stresses. […] The activation of the reporter gene under culture conditions can be detected by fluorescence intensity. This cell line was used to screen the Tox21 compound library in a 1536-well plate format and to identify agonists that activate the p53 signaling pathway.
# Tox21 Assay Protocol Summary:
# The p53RE-bla cells were dispensed at 4,000 cells/5 ul/well in 1536-well black wall/clear bottom plates using a Multidrop dispenser. After the assay plates were incubated at a 37 C/5% CO2 incubator for 5 hours, 23 nL of compounds dissolved in DMSO, positive controls or DMSO only was transferred to the assay plate by a pin tool. The plates were incubated at 37 C for 16 hours. After 1 uL of LiveBLAzerTM B/G FRET substrate was added using a Flying Reagent Dispenser, the plates were incubated at room temperature for 2 hours, and fluorescence intensity was measured by an Envision plate reader.
# For cell viability readout that measures cytotoxicity, 4 ul/well of CellTiter-Glo reagent was added into the assay plates using a Flying Reagent Dispenser. After 30 min incubation at room temperature, the luminescence intensity in the plates was measured using a ViewLux plate reader.
# On the % scale 0 is the no-effect control and ±100 the full control effect; potency means the concentration at half of the fitted maximal effect.
Compound,"activity change, negative = cytotoxicity",Potency
NCCC[C@H](N)C(=O)O,11.8%,
CCCCCCCCCCCCCCCC(=O)OC[C@@H](O)[C@H]1OC[C@H](O)[C@H]1O,5.78%,
O=C(Nc1ccc(Br)cc1)c1cc(Br)c(Br)s1,,29.8 µM (active)
CO[C@H]1C[C@@H]2CC[C@@H](C)[C@@](O)(O2)C(=O)C(=O)N2CCCC[C@H]2C(=O)O[C@H]([C@H](C)C[C@@H]2CC[C@@H](OC(=O)C(C)(CO)CO)[C@H](OC)C2)CC(=O)[C@H](C)/C=C(\C)[C@@H](O)[C@@H](OC)C(=O)[C@H](C)C[C@H](C)/C=C/C=C/C=C/1C,6.85%,
CS(=O)(=O)OCC(O)C(O)COS(C)(=O)=O (stereo not given),-10.5%,
Cc1cc(C(=O)NNCc2ccccc2)no1,7.26% [at 39.1 µM],
C=CC[C@@H]1/C=C(\C)C[C@H](C)C[C@H](OC)[C@H]2O[C@@](O)(C(=O)C(=O)N3CCCC[C@H]3C(=O)O[C@H](/C(C)=C/[C@@H]3CC[C@@H](O)[C@H](OC)C3)[C@H](C)[C@@H](O)CC1=O)[C@H](C)C[C@@H]2OC,,26.6 µM (active)
CCCCCCOc1ccc(C(=N)N(CCCC)CCCC)c2ccccc12,,21.1 µM (active)
COC(=O)C1=C(C#N)NC(C)=C(C(=O)OC(C)C)C1c1cccc([N+](=O)[O-])c1 (stereo not given),-7.2%,
CCOc1ccc(N=C(C)Nc2ccc(OCC)cc2)cc1,-14.6%,
CO/N=C(\C(=O)N[C@@H]1C(=O)N2C(C(=O)OCOC(=O)C(C)(C)C)=C(/C=C\c3scnc3C)CS[C@H]12)c1csc(N)n1,13.7%,
Cn1nnnc1SCC1=C(C(=O)O)N2C(=O)[C@@H](NC(=O)[C@H](O)c3ccccc3)[C@H]2SC1,7.01% [at 39.1 µM],
NC(=O)Oc1ccc(Cc2ccccc2)cc1,14.3%,
CC(=O)O[C@H]1CC[C@@]2(C)C(=CC[C@H]3[C@@H]4CC[C@H](C(C)=O)[C@@]4(C)CC[C@@H]32)C1,12.4%,
CCCCC(C)(O)C/C=C/[C@H]1[C@H](O)CC(=O)[C@@H]1CCCCCCC(=O)OC (stereo not given in full),11.5%,
CS(=O)(=O)OCCCNCCCOS(C)(=O)=O,14.6%,
CCC(CN)CC(C)CCNCC(O)CNCC(C)CC(CC)CN (stereo not given),-11.3%,
C=C1C(=O)O[C@H]2[C@H]1CC/C(C)=C\CC[C@@]1(C)O[C@@H]21,,29.8 µM (active)
CC(C)[C@@H]1CC[C@@H](C)C[C@H]1OC(=O)c1ccccc1O,21.3%,
CC1(C)[C@@H]2CC[C@@]1(C)[C@H](OC(=O)CSC#N)C2,-12.2%,

Compound,"activity change, negative = cytotoxicity",Potency
CC(C)CN(C[C@@H](O)[C@H](Cc1ccccc1)NC(=O)O[C@@H]1CCOC1)S(=O)(=O)c1ccc(N)cc1,2.75%,
Cc1c(N)nc(C(CC(N)=O)NCC(N)C(N)=O)nc1C(=O)NC(C(=O)NC(C)C(O)C(C)C(=O)NC(C(=O)NCCc1nc(-c2nc(C(=O)NCCCN[C@@H](C)c3ccccc3)cs2)cs1)C(C)O)C(O[C@@H]1O[C@@H](CO)[C@@H](O)[C@H](O)[C@@H]1O[C@H]1O[C@H](CO)[C@@H](O)[C@H](OC(N)=O)[C@@H]1O)c1cnc[nH]1 (stereo not given in full),-29.9%,
O=P(O)(O)OC(Cn1cncn1)(Cn1cncn1)c1ccc(F)cc1F,15.4%,
COc1ccc(CC2c3cc(OC)c(OC)cc3CC[N+]2(C)CCC(=O)OCCCCCOC(=O)CC[N+]2(C)CCc3cc(OC)c(OC)cc3C2Cc2ccc(OC)c(OC)c2)cc1OC (stereo not given),25.9% [at 39.1 µM],
CC(=O)O[C@H]1CC[C@@]2(C)C(=CC[C@@H]3[C@@H]2CC[C@]2(C)C(c4cccnc4)=CC[C@@H]32)C1,-3.45%,
CCCOc1cc(N)ccc1C(=O)OCCN(CC)CC,11.1% [at 39.1 µM],
S=C1SCN(Cc2ccccc2)CN1Cc1ccccc1,-3.59%,
CN[C@@H]1[C@H](O[C@H]2[C@H](O[C@H]3[C@H](O)[C@@H](O)[C@H](N=C(N)N)[C@@H](O)[C@@H]3N=C(N)N)O[C@@H](C)[C@]2(O)CO)O[C@@H](CO)[C@H](O)[C@H]1O,14.8%,
Cc1cccc(C)c1NC(=O)NC1=CCCN1C,15%,
CCCCCCCCCCCCCCCCSCC(COC)COP(=O)([O-])OCC[N+](C)(C)C (stereo not given),3.73%,
CCCCCCCCCCCCCCCC(=O)OCC(COC(=O)CCCCCCCCCCCCCCC)OC(=O)CCCCCCCCCCCCCCC,-13.2%,
O=C(O)CCC/C=C\C[C@@H]1[C@@H](/C=C/[C@@H](O)COc2cccc(Cl)c2)[C@H](O)C[C@@H]1O,24.6%,
CCCCCCCCCCCCCCCC(=O)OCCC1CCN(CCCN2c3ccccc3Sc3ccc(S(=O)(=O)N(C)C)cc32)CC1,13.9%,
CCc1ccc(S(=O)(=O)O)cc1,-12.8%,
COc1c(O[C@@H]2O[C@H](CO)[C@@H](O)[C@H](O)[C@H]2O)cc2c(c1OC)-c1ccc(SC)c(=O)cc1[C@@H](NC(C)=O)CC2,12.4% [at 39.1 µM],
O=C1CCC(=O)N1CO,14%,
O=C(NCCNCC(O)COc1ccc(O)cc1)N1CCOCC1 (stereo not given),11.1%,
CCCC(=O)Nc1ncnc2c1ncn2[C@@H]1O[C@@H]2COP(=O)(O)O[C@H]2[C@H]1OC(=O)CCC,15.3%,
O=C1N=C2SCCN2C(=O)C1Cc1ccc(Cl)cc1 (stereo not given),5.46%,
CC(CN1c2ccccc2Sc2ccc(S(=O)(=O)N(C)C)cc21)N(C)C (stereo not given),6.47%,

# Reference: PubChem BioAssay (Tox21)
